Sampled rows, rich in hits. Any-hit rate of the full collection: about 11%.
12-hLO inh: blocks human 12-lipoxygenase activity; purified 12-hLO, xylenol orange hydroperoxide absorbance; 0.12% of 150,000 active; Potency, µM (top dose mostly 57.1 µM), for inactives: at the top dose activity change, negative = inhibition, hits mostly inhibitors; AID 1452; P18054; note: potency is the fitted concentration of half-maximal effect; nearly all actives have a fitted effect of over 55% in size
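Hydroperoxide output read as Fe(III)-xylenol orange absorbance, 573-to-405 nm ratio, after 30 min reaction with 40 uM arachidonic acid. Enzyme: 150 nM purified human 12hLO, 15 min compound preincubation; 25 mM Hepes pH 7.0, room temperature.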
IMPase inh: cell-permeable inhibitors of inositol monophosphatase (IMPase); 120,000 tested, under 10 active; P97697; inhibition (IP1 accumulation), % at 46.1 µM; CHO-M1 cells, IP1 accumulation, HTRF TR-FRET ratio; AID 901; active = well fitted curve in the direction sought with a large enough effect in the signal ratio, not every such curve was filed as active; inconclusive = small, poorly fitted or top-dose-only effect, or a change in a side signal; inactive = no such curve, though single readings can be large or run the other way; the % refers to the signal ratio;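 note: cells stimulated with carbachol in lithium chloride buffer; plate controls were DMSO basal wells for no effect and reference inhibitor wells for full effect; higher means more IMPase inhibition seen as more IP1 and lower FRET ratio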
Target sequence (P97697 whole entry, looked up): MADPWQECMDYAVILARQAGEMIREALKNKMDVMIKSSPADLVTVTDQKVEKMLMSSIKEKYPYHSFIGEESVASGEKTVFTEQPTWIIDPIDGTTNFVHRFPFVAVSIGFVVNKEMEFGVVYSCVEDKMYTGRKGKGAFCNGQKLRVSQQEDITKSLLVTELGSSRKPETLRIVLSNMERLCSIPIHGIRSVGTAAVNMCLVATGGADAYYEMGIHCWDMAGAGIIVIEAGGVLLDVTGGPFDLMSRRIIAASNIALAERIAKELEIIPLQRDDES
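CHO-M1, 2000 cells/well, cultured 16–30 h; cpd up to 46 uM; carbachol (50 uM solution, stimulation buffer w/ 50 mM LiCl, pH 7.4), 30 min 37C; IP-One TR-FRET, 10 min RT; Ex 320/Em 665, 620; Hill-fit AC50.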
PNC assembly inh: perinucleolar compartment assembly inhibition; AID 2417; 3.1% of 140,000 active; activity change (PNC), negative = inhibition, % at 10 µM; PC3M PTB-GFP, PNC prevalence imaging, 16 h; stronger effect = lower value;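 active = readout at or below -70, meaning at least 70% loss of cells showing the perinucleolar compartment, a nuclear body marking cancer cells; inconclusive = readout between -30 and a set limit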;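 note: plate controls were DMSO wells for no effect and camptothecin positive control wells for full effect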
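Compounds are pinned in duplicate onto adhered PC3M cells stably expressing GFP-tagged PTB and incubated 16 h at 37 C. Cells are then fixed, nuclei stained with Hoechst, and PNC-positive cells counted.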
ALDH1A1 inh: inhibitors of human aldehyde dehydrogenase 1A1 | P00352 | Purified ALDH1A1, NADH fluorescence, propionaldehyde substrate | Potency, µM (series often up to 75.3 µM), without a hit: at the top dose activity, negative = inhibition, hits mostly inhibitors | 7.3% of 220,000 active; active = well fitted inhibition curve with a large enough effect, not every such curve was filed as active; inconclusive = small, poorly fitted or top-dose-only effect, or another doubt; inactive = no such curve, though single readings can be large or run the other way;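 note: potency is the fitted concentration of half-maximal effect; plate controls were no enzyme wells and a reference inhibitor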
IMPase Li cell: cell-permeable IMPase inhibitors with lithium potentiation | CHO-M1 cells, IP1 TR-FRET (IP-One), carbachol + lithium | Potency, µM (doses to about 59.4 µM), inactives show at the top dose activity, negative = IMPase inhibition, usual class: inhibitors | 0.35% of 210,000 active | AID 1457;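 note: IP1 builds up when IMPase is blocked and the TR-FRET signal falls; potency is the fitted concentration of half-maximal effect; plate controls were basal vehicle for no effect and high inhibitor control for full effect; nearly all actives have a fitted effect of over 50% in size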
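CHO cells stably expressing M1 receptor (2000/well) were cultured 16–30 h, then exposed to compounds with a small lithium addition for 30 min at 37C. IP1 was measured by TR-FRET competition; AC50 from Hill fits.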
HPGD block: blocks human HPGD enzyme activity | Potency, µM, inactives show top-dose activity change, negative = inhibition, hits mostly inhibitors | P15428 | AID 894 | 4.3% of 150,000 active | purified HPGD, NADH fluorescence kinetic, PGE2 substrate; active = well fitted inhibition curve with a large enough effect, not every such curve was filed as active; inconclusive = small, poorly fitted or top-dose-only effect, or another doubt; inactive = no such curve, though single readings can be large or run the other way; note: potency is the fitted concentration of half-maximal effect
Target sequence (P15428 whole entry, looked up): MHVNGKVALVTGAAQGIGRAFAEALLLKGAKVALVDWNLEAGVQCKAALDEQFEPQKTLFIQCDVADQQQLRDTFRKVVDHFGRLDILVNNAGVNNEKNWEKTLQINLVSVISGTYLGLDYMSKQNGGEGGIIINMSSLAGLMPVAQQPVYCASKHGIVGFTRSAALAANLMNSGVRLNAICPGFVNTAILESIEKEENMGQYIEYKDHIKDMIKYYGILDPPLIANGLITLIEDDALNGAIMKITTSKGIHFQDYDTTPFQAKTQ
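20 nM HPGD preincubated 15 min at room temperature with compound in 50 mM Tris-HCl pH 8, 0.01% Tween 20. Started with 1 mM NAD+ and 30 uM prostaglandin E2; NADH fluorescence (360/450 nm) read 5 times over 30-s intervals, last minus first.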
* = called active by the depositor; ? = inconclusive; · = not tested or not shown; [ ] = remark or other dose. Unless noted, calls come from the whole dose curve; as a rule, active = well fitted curve in the direction sought with a large enough effect; inconclusive = small, poorly fitted or top-dose-only effect, or another doubt; inactive = no such curve, though single readings can be large; an effect the other way counts as inactive or inconclusive. Unless noted, % is set by controls: 0 for no effect and ±100 for the full control effect.

SMILES	12-hLO inh	IMPase inh	PNC assembly inh	ALDH1A1 inh	IMPase Li cell	HPGD block
COc1cccc(-n2nnc3c(=O)n(CC(=O)N4CCC(C)CC4)cnc32)c1	-4.7%	-7.1	97.7	-11.6%	9.1%	?
CN(C)Cc1ccccc1-c1nccc(NC2CC2)n1	1.7%	·	·	9.4%	-0.2%	-0.7%
Nc1nc(SCC(=O)O)[nH]c(=O)c1N	-0.1%[11.4 µM]	·	·	-11.6%[13.5 µM]	3.0%	-10.2%
CCc1nc(Nc2ccc3c(c2)OCCO3)c2oc3ccccc3c2n1	0.3%	4.4	28.0	25.1µM*	9.8%[38.3 µM]	-22.2%
CCCc1[nH]nc2c1C(c1ccc(O)cc1OCC)C(C#N)=C(N)O2 (stereo not drawn)	-7.1%	4.1	-3.1	17.8µM*	3.9%[38.3 µM]	-5.0%
CC1(c2ccccc2)NC(=O)N(CCOc2ccccc2)C1=O (stereo not drawn)	-3.1%	5.4	-10.4	22.4µM*	1.6%[38.3 µM]	1.3%
Cc1cc(NS(=O)(=O)Cc2ccccc2)cc(C)c1OCC(=O)N1CCOCC1	3.1%	8.1	-95.7*	7.0%	16.6%[38.3 µM]	-13.6%
CCCn1c(C)nc2c(NC(C)CCCN(CC)CC)nc(C)nc21 (stereo not drawn)	3.1%	·	·	3.1%	-2.6%	-12.1%
COc1ccccc1NC=C1C(=O)OC(C)(C)OC1=O	1.2%	3.5	46.3	0.355µM*	-8.2%[38.3 µM]	-15.3%
Cc1ccc(N=C2NC(=O)/C(=C\c3ccco3)S2)cc1	-19.2%	·	?	-11.1%	11.2%	?
NC(=O)CSc1nnc2n(-c3ccccc3)c(=O)c3c4c(sc3n12)CCCCC4	-4.5%	1.8	-81.4*	?	-9.2%[38.3 µM]	-0.5%
O=C(O)[C@@H]1[C@@H](C(=O)O)[C@@]23CCCC2=C2CC[C@@]3(C(=O)O)[C@@]3(C(=O)O)C[C@@]213	·	·	·	3.2%[13.5 µM]	6.8%	-7.8%
O=C(COCc1nc2ccccc2c(=O)[nH]1)NCC1CCCCC1	-0.9%	-1.4	-100.0*	-0.8%	3.1%	-14.9%
CCOC(=O)c1cnc(SCC(=O)Nc2cc(OC)cc(OC)c2)nc1N	-8.6%	5.5	?	-11.0%	15.2%[38.3 µM]	0.6%
CC(=O)Nc1ccc(NC(=O)CSc2ccc(-c3ccco3)nn2)cc1	·	·	·	7.08µM*	4.3%	·
OC(CCN1CCOCC1)(c1ccc(Cl)cc1)C1CCCCC1 (stereo not drawn)	-2.2%	21.2	-9.2	7.08µM*	37.6%[38.3 µM]	2.6%
CN(C)c1ccc(N=Cc2ccco2)cc1	?	70.6	-22.5	5.01µM*	173.7%[38.3 µM]	-29.2%
O=c1cc(-c2ccc([N+](=O)[O-])cc2)nc2cc(-c3ccc(F)cc3)[nH]n12	-7.4%	·	?	7.94µM*	-3.4%	-23.2%
C=CC[C@@H]1C=C[C@@H](O/N=C2/[C@H]3O[C@@H]3[C@@H](O)[C@H]3[C@H]2CCn2c(=O)n(-c4ccccc4)c(=O)n23)[C@@H](CO)O1	·	·	·	7.8%[13.5 µM]	·	·
Cc1scc(C(=O)N2CCN(c3ccc(Cl)cc3)CC2)c1C	·	·	·	20µM*	6.9%	·
CN(Cc1ccco1)c1ccnc(-c2cccc(C#N)c2)n1	·	·	·	?	18.0%	·
OC[C@@H]1O[C@@H](n2cnc3cncnc32)[C@@H](O)[C@H]1O	3.0%	-7.4	·	·	·	·
CN(C(=S)NC(=O)CCCOc1ccc(Cl)cc1Cl)c1ccccc1	-8.5%	2.0	-28.8	17.8µM*	48.4%[38.3 µM]	11.2µM*
Cc1nn(-c2ccccc2)c(C)c1NC(=O)Cc1cccs1	0.0%	·	39.4	-4.1%	7.7%	15.8µM*
N=c1c2c(-c3ccccc3)c(-c3ccccc3)n(Cc3ccco3)c2ncn1CCCn1ccnc1	2.0%	·	-98.3*	3.8%	19.2%	6.5%
SMILES	12-hLO inh	IMPase inh	PNC assembly inh	ALDH1A1 inh	IMPase Li cell	HPGD block
COc1ccc(NC(=O)c2cc(C(C)C)on2)c(OC)c1	-6.0%	2.9	13.1	3.98µM*	28.4%[38.3 µM]	?
CC1(C)O[C@H]2C[C@@H]3[C@H]4CCC5=CC(=O)CC[C@@]5(C)[C@]4(F)[C@@H](O)C[C@@]3(C)[C@@]2(C(=O)CCl)O1	-1.7%[25.6 µM]	0.5[20.6 µM]	·	-0.7%[20.9 µM]	2.1%	-5.0%
C/C(=N\NC(=S)Nc1ccccc1C)c1ccc(O)cc1	·	·	·	20µM*	3.6%	·
Cc1cc(NC(=S)NC(=O)c2ccccc2)ccc1-c1cc2ccccc2oc1=O	1.5%	·	-15.3	8.91µM*	-2.1%	-4.5%
O=S(=O)(c1ccc2ccccc2c1)N1CCC(c2nc(-c3ccncc3)no2)CC1	-9.3%	-17.3	-100.0*	-6.0%	14.7%	-13.9%
CC1(C)OC(=O)C(=CNc2ccccc2)C(=O)O1	-1.3%	2.2	2.6	?	-12.7%[38.3 µM]	-17.5%
CC12C=C(/C=C/C=C/c3ccco3)C(C)(C1)C(/C=C/c1ccco1)CC2=O (stereo not drawn)	·	·	·	-13.5%[13.5 µM]	·	·
CCC1=C2CC[C@H]3C(=O)N(CC)C(=O)[C@H]3[C@H]2[C@@]2(Cc3ccccc3)C(=NCC3CC3)OC(=O)N2C1=O	0.4%	·	·	2.6%	2.6%	-6.9%
Cc1ccc(S(=O)(=O)NCC(=O)N/N=C/c2ccc(Cl)cc2Cl)cc1	-20.0%	-6.8	12.8	7.08µM*	-6.3%	-4.3%
O=C(Nc1ccccn1)C1COc2ccccc2O1 (stereo not drawn)	-3.5%	0.3	36.2	-3.8%	4.0%	-17.8%
COc1ccc2nc(SCC(=O)N3CCCCC3)c(C#N)cc2c1	·	·	·	?	-2.6%	·
COc1cc(C2c3c(oc4ccc(C)cc4c3=O)C(=O)N2Cc2ccccc2)ccc1O (stereo not drawn)	·	-2.0	·	·	·	·
O=C(O)C1C2C=CC(C2)C1C(=O)Nc1ccc(C(=O)N2CCCCC2)c(Cl)c1 (stereo not drawn)	-1.5%	-13.1	11.7	-6.0%	6.7%[38.3 µM]	0.447µM*
CC(C)CSc1ccccc1NC(=O)c1sc2nc(-c3ccncc3)ccc2c1N	·	-3.1	·	·	·	·
Cc1nc2cnc(Oc3cccc(Cl)c3)nc2n(CCC#N)c1=O	-0.4%	·	·	-9.7%	-1.1%	-14.9%
CCNc1nc(Oc2ccc(=O)n(-c3ccccc3)n2)nc(N(C)C)n1	2.4%	1.9	62.5	1.0%	-12.6%[38.3 µM]	-6.2%
N=c1sccn1CC(=O)Nc1ccc(S(N)(=O)=O)cc1	·	·	·	7.08µM*	·	·
CCCCc1nc2c(c3c1C[C@H](C)OC3)CN(C(=O)c1cc(I)ccc1F)CC2	0.2%[11.4 µM]	·	·	-9.2%[13.5 µM]	13.5%	0.5%
O=C(Cn1c(C(F)(F)F)nc2ccccc21)OCC(=O)c1c[nH]c2ccccc12	-0.7%	10.8	-26.4	2.9%	·	·
O=C(CSc1nnnn1-c1ccccc1)Nc1ncc2c(n1)CC(c1ccco1)CC2=O (stereo not drawn)	-9.4%	9.4	-2.4	5.01µM*	10.3%[38.3 µM]	-12.3%
Cc1ccc(NC(=O)Cn2cccc2)c(Br)c1	1.3%	7.5	?	-3.6%	-7.4%[38.3 µM]	14.1µM*
COc1ccc(-c2nc3c(c4c2C[C@H](c2ccccc2)OC4)CN(S(=O)(=O)c2ccc4c(c2)OCCN4C)CC3)c(C)c1	1.5%[11.4 µM]	·	·	?	11.0%	-0.2%
CCCCNC(=O)CN1CCC2(O)CCCCC2C1c1ccccc1OC (stereo not drawn)	0.5%	-3.5	37.7	?	17.6%[38.3 µM]	-3.9%

Screening results deposited in PubChem BioAssay by National Center for Advancing Translational Sciences (NCATS).
